Assay results from PubChem BioAssay (NCATS).
Records with an inconclusive call do not appear. Unmarked numbers belong to inactive results. The call rests on the fitted dose curve; in most records, active means well fitted inhibition curve with a large enough effect; inconclusive means small, poorly fitted or top-dose-only effect; inactive means flat fitted curve, though single readings scatter.

system: Zika virus NS2B-NS3 protease; experiment: Primary screen GU AMC qHTS for Zika virus inhibitors (AID 1347154); settings: Zika NS2B-NS3 unlinked protease, AMC fluorogenic substrate; series mostly up to 54.1 µM; activity change, negative = inhibition: at the top concentration;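 further: 0% = no-inhibitor control and -100% = no-enzyme control; nearly all actives have a fitted effect of over 70% in size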
Procedure, shortened: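 Unlinked Zika NS2B hydrophilic domain/NS3 protease domain noncovalent complex (25 nM final) in 10 mM Tris-HCl pH 8.0, 0.01% Tween 20, with AMC peptide substrate. Fluorescence (ex 340, em 450 nm) change over 15 min, room temperature; percent inhibition fitted to 4-parameter Hill equation.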

Row | Structure (SMILES) | activity change, negative = inhibition
1 | C#CC(C)(CC)OC(=O)c1ccccc1C(=O)O (stereo not drawn) | -3.84%
2 | CN1C(=O)CC(C)(c2ccccc2)C1=O (stereo not drawn) | 1.57%
3 | O=C(CO)[C@@H](O)[C@H](O)[C@@H](O)CO | -1.46%
4 | CCCN(CCC)C(=O)C(CCC(=O)OCCCN1CCN(CCOC(=O)Cc2c(C)n(C(=O)c3ccc(Cl)cc3)c3ccc(OC)cc23)CC1)NC(=O)c1ccccc1 (stereo not drawn) | -13%
5 | C=CC[N+]1([C@H]2C[C@H]3[C@@H]4CC[C@H]5C[C@H](OC(C)=O)[C@@H](N6CCCCC6)C[C@]5(C)[C@H]4CC[C@]3(C)[C@H]2OC(=O)CC)CCCCC1 | -0.881%
6 | COC(=O)c1cc(Cl)c(NC(C)=O)cc1OC | -7.83%
7 | Nc1nc(=O)n([C@@H]2O[C@H](CO)[C@@H](O)[C@@H]2F)cc1I | 2.97%
8 | Fc1ccc(C(c2ccc(F)cc2)N2CCNCC2)cc1 | 0.161%
9 | O=C1CC[C@H](C(=O)N2CCCCC2)N1 | -5.47%
10 | CNC(=O)c1c(I)c(NC(C)=O)c(I)c(C(=O)O)c1I | -0.81%
11 | CCC[C@H](N[C@@H](C)C(=O)N1[C@H](C(=O)O)C[C@@H]2CCCC[C@@H]21)C(=O)OCC | -9.56%
12 | COC(=O)c1cc(Cl)ccc1OC | -3.12%
13 | C/C(=N\O)[C@@H](C)NCC(C)(C)CN[C@H](C)/C(C)=N/O | -2.07%
14 | CC(C)=CCC/C(C)=C/CC/C(C)=C/CCC(=O)OC/C=C(\C)CCC=C(C)C | 0.793%
15 | OC(CCCN1CCCCC1)(c1ccccc1)c1ccccc1 | 2.65%
16 | Oc1ccc(CCNCCCCCCNCCc2ccccc2)cc1O | -0.304%
17 | CO/N=C(/C(=O)N[C@@H]1C(=O)N2C(C(=O)O)=C(Cn3nnc(C)n3)CS[C@H]12)c1csc(N)n1 | -4.25%
18 | O=C(Nc1ccc(Cl)cc1)Nc1ccc(Cl)c(Cl)c1 | 0.406%
19 | O=C1CC2(CCCC2)CC(=O)N1 | 3.43%

Row | Structure (SMILES) | activity change, negative = inhibition
20 | CC1CCCCN1CCCOC(=O)c1ccc(OC2CCCCC2)cc1 (stereo not drawn) | -4.59%
21 | CN1CCCN(C(c2ccccc2)c2ccc(Cl)cc2)CC1 (stereo not drawn) | 8.8%
22 | C/C(=C1\CCOC(=O)S1)N(C=O)Cc1cnc(C)nc1N | 2.39%
23 | CCCCCCCC(=O)[O-].CCCCCCCC(=O)[O-].[Zn+2] | -10.5%
24 | Cc1ccccc1N1CCN(CCc2nnc3n2CCCC3)CC1 | -1.11%
25 | Oc1ccccc1-c1nnco1 | -10.8%
26 | COCCc1ccccn1 | 1.69%
27 | c1ccc2occc2c1 | 3.1% [at 104 µM]
28 | C[C@@H](O[C@H]1OCCN(Cc2n[nH]c(=O)[nH]2)[C@H]1c1ccc(F)cc1)c1cc(C(F)(F)F)cc(C(F)(F)F)c1 | -23.2%
29 | CCOC(=O)[C@H](CCc1ccccc1)N[C@@H](C)C(=O)N(CC(=O)O)C1Cc2ccccc2C1 | -8.87%
30 | CCOC(=O)C(=O)CCc1ccccc1 | -4.8%
31 | Cc1sccc1Br | -0.159%
32 | CCCCC(O)/C=C(C)/C=C/C=C/C(=O)N1CCCC1=O (stereo not drawn) | -5.24%
33 | CC[N+]1(CC)CCC(=C(c2ccccc2)c2ccccc2)C1C (stereo not drawn) | -0.848%
34 | O=C(OCCN1CCOCC1)c1cccnc1Nc1cccc(C(F)(F)F)c1 | -0.748%
35 | COC(=O)c1ccc(NC(C)=O)cc1OC | -4.41%
36 | CC(C)(C)C(=O)OCOC(=O)C1N2C(=O)CC2S(=O)(=O)C1(C)C (stereo not drawn) | 3.92%
37 | Cc1cccc(OCC(O)CNC(C)(C)C)c1C (stereo not drawn) | -1.44%
38 | CCCc1ncc(C(=O)O)s1 | -3.21%
